Test results published in publication PMC13494018.
Values without a mark were called inactive. The rule behind the calls is not given here.

B1: d6r1_design_ppi_617_dldesign_0_cycle1_af2pred (protein)
chain: AAAQAQQLMNEALALLFEAARKAPDPSEILRAASKAAQGHLSGSLAEEALAYIREVAEKYPEVAELINEAAELYAQAAKL
B2: d6r1_design_ppi_658_dldesign_0_cycle1_af2pred (protein)
chain: LEEELEKAKNEAKLLLAEAAATLLATDAKGQKAAQLLAAAIAYLDTDPEQALKDAKEALKLVPDSEKVKKALEATEKALELKKKI
B3: d6r1_design_ppi_695_dldesign_0_cycle1_af2pred (protein)
chain: EAAARQAAINAAALAVAKAVVDKAFADQSPAVVAGAKTMVTMIVNLYADPAKRPQAEALAENSHPAVREAVDAGLAAAAALAAA
B4: d6r1_design_ppi_699_dldesign_0_cycle1_af2pred (protein)
chain: EEEAKEKIREAAKEAAAAAKAQDPAHAPLIEAAAKEIAEAAEKGLVEAQEKANALARAHPEAAQHFSLIFAFAAQAYAEAR
B5: d6r1_design_ppi_719_dldesign_0_cycle0_af2pred (protein)
chain: AAAAAAEAARQASAEKAKQLGLDLAEDARRLTEAGGSPAAVQAALNSAEAVARNLAAMGEVGKPFAEEVLKAAEEARKLAA
B6: d6r1_design_ppi_759_dldesign_0_cycle0_af2pred (protein)
chain: MAKVEQLLNNAKAYAGAAENAARTHSENPELQKLAKEAKEYYEKAEKAYKEGKLKEAEEYAKKAIEKAAEAFSLLQ
B7: d6r1_design_ppi_759_dldesign_0_cycle1_af2pred (protein)
chain: AAETERALRNAKAYATAAEHAAKAHPESPELKKLAAEAKAYYKKAAAAYAAGKKEEALKYAQKAIEKAAEAFSLLS
B8: d6r1_design_ppi_761_dldesign_0_cycle0_af2pred (protein)
chain: AEEKERLKELAKFAKEALKKVEELRAAIKANADDPAAVAAARDAMIALAKEAAEKDAEVGNAVMIALGDPEKGVEKLKEVTEKLEKAA
B9: d6r1_design_ppi_785_dldesign_0_cycle1_af2pred (protein)
chain: AAAASAAQTATITRAAVASGNTFDAARAGAEMLHYQDPAVGEEVAKTVEEAKKLSPEEAKAAILAKFDAIAARYA
B10: d6r1_design_ppi_801_dldesign_0_cycle0_af2pred (protein)
chain: AALAALTAEANARANAILGRAFAEALARTRAGESPAPVFAAAAAELRRLGEESNPEGRAIADSGIALLQAAA
B11: d6r1_design_ppi_807_dldesign_0_cycle1_af2pred (protein)
chain: AQAKRVSLAAALALLNSAIDAAADPKSAAALAEQAADLLESTGEAAPLGKKAKEAAKLLLEDPEKGKALAKEVAKKAAELLAKT
B12: d6r1_design_ppi_812_dldesign_0_cycle0_af2pred (protein)
chain: SAELAERLRRISELFRKAIESGVEEAKRYVEEAAREFARLSGDEERGRELAREAKEAVELGEEGKEAVRAVAQRMLLYGAQAA
B13: d6r1_design_ppi_821_dldesign_0_cycle1_af2pred (protein)
chain: AAAQARAEARALNERARALLAAAPVGRAAEAEALATRALGLALAHREAFSNAEMTDILRTLARAAGAARQQAA
B14: d6r1_design_ppi_829_dldesign_0_cycle0_af2pred (protein)
chain: EEAKKKAEELIAEVKAYADAAAAAAAAAGAARGAAAAALAAAAIAGIKNIAKAAEEEIKEAAEDPEKQKEIAERAKENIDKILAVALG
B15: d6r1_design_ppi_833_dldesign_0_cycle0_af2pred (protein)
chain: MTPMSAAVAAAEEAIAAATAADPERGGRIAQEAFRGLAQATAIYVTQGKAAGDAAAEELRKRFEAEKAKVEAEAA
B16: d6r1_design_ppi_848_dldesign_0_cycle0_af2pred (protein)
chain: AAAETGLKILEATVQALLKNASKYSAEAVKKLSEVLKASAEAEAKAGGEKLKERAKEIKKLAEEAEKKAKEAAKAKAE
B17: d6r1_design_ppi_848_dldesign_0_cycle1_af2pred (protein)
chain: AAGEKALEILKKTAQALLKNAPLLTAEAAAKLAKVIIDAAWAAAKKIGPEAEKVAKEVKALAKEAVAAAAAAAKARAA
B18: d6r1_design_ppi_887_dldesign_0_cycle1_af2pred (protein)
chain: AAVEEATAKAKELREKATKLALEGIRTGNQELVEKAKEKAEKAKELGESSNEEAKEYAKVALAVAEMAKAAL
B19: d6r1_design_ppi_900_dldesign_0_cycle1_af2pred (protein)
chain: GEEAAREAEELERRAEELEELARRARELSAEELTEAALEAVRLANRAHALMTAGAPPEVAARLQEVAARALEAAERLSREAREKRA
B20: d6r1_design_ppi_911_dldesign_0_cycle1_af2pred (protein)
chain: GAAERTGRALANTAVAFAKSGSEEEAVAFATQMAEQIAALPGAEAAVARMAEELAKVLSPEAAAKVREAAAAILAKAAA
B21: d6r1_design_ppi_973_dldesign_0_cycle1_af2pred (protein)
chain: EQKKAAEEAAKAIKEAAKKAKELGDEATANGLQAIATALKNAVEAGDYKAAAELAKIGAAQAATLPELAPLAKKIEKLAKKIEE
B22: d6r1_design_ppi_1013_dldesign_0_cycle0_af2pred (protein)
chain: SAEVQALLEEARRHIARAQKLLVAGNKEEALKEAEEAKKLAEEAKKLAADDPELAKSAEGLIKLAEAVIESAKA
B23: d6r1_design_ppi_1028_dldesign_0_cycle0_af2pred (protein)
chain: AAAIAATKAELAKGKALLAKAKAAPAAAWNEALAAELRAAANALNRAATALLAAGGDTALAVEATETAVELLKAAGEINRA
B24: d6r1_design_ppi_1033_dldesign_0_cycle1_af2pred (protein)
chain: AAEEEAKNAQVRQLAAQAFSYNLLADAAKQLAAAKGPEYEAKAKEYQAKAAAYKAEAEALNPEVFAAALAEVQAKYDAAL
B25: d6r1_design_ppi_1043_dldesign_0_cycle1_af2pred (protein)
chain: AQASIQRGAQAANALMAAAAGYYAKKYKGPLGEKAKAAADQAAALAAQSAANPATAQANAQQASALLDELLKEVKAYEE
B26: d6r1_design_ppi_1056_dldesign_0_cycle0_af2pred (protein)
chain: AAAAAAAAQAETDALADEARELAAKAAEKIDPEKGALLKELTDYYAAKARSGTDEAGRTGLRALLSAARNIVS
B27: d6r1_design_ppi_1061_dldesign_0_cycle1_af2pred (protein)
chain: AAAALAAAAAIAATLLAAGKAGDAATAAAALYGAALVLALADPAYAEVYDAVARAVSPAARAAGGAAAIALLAAAQA
B28: d6r1_design_ppi_1068_dldesign_0_cycle0_af2pred (protein)
chain: MAAELTAKAQEAVERAAAAEAAGLKEAATLYLKAAAYYHAGAVNPATAAENAAKGEEYLAQAEALEKAAA
B29: d6r1_design_ppi_1068_dldesign_0_cycle1_af2pred (protein)
chain: APAVLLAQAQKSAELALKALELGYNEAAVLFLQAASYFFAGAVNPATAATYAAKGVELIEKGLALLKAAS
B30: d6r1_design_ppi_1088_dldesign_0_cycle1_af2pred (protein)
chain: GQAGTAKALINMARIGAKLGEEAYEVLKTIFETLANMIADPAWAEGGRAAREAIYAITMEIDPELAKRVLEEVE
B31: d6r1_design_ppi_1105_dldesign_0_cycle1_af2pred (protein)
chain: AEKERLKEAAKRSAEKARELAKAGYALGAKAAILAAVRAAKEAGDAELVKEVLEVAKEAAKHPEVKPALEEAKKALEEVKK
B32: d6r1_design_ppi_1117_dldesign_0_cycle0_af2pred (protein)
chain: SQQQTQQAQQQAQATIAQTQAARDELKKLAADPEARAAAESAAQQLAVAQDLNASGTLVGAQAALAMAQQALAVATATLAKAKAA
B33: d6r1_design_ppi_1146_dldesign_0_cycle1_af2pred (protein)
chain: AEEEAAKLKAQADGLDTIATALIEQAKTGDAAVARGAAAAAVSLAKKAAELYKRAAKLAGDEKFGKEQAKKQKAKAKEAKEVAEKKAA
B34: d6r1_design_ppi_1153_dldesign_0_cycle0_af2pred (protein)
chain: TEAAAALLRKTIAALERRVERAPEMSLEEAKALAESAKVLLEAGKAVPEVAAAAEELYKRAEEVAKKKAEEAAA
B35: d6r1_design_ppi_1169_dldesign_0_cycle1_af2pred (protein)
chain: ELEEEVERAVEEAREAAERAREAGKANPALAPQLEAVVRFLETAAEYARESGEEGTEALKEAVEAARGMAEAALAA
B36: d6r1_design_ppi_1193_dldesign_0_cycle0_af2pred (protein)
chain: EEERQQLLAEAEALFARANALLPAAAAAGSEATALVVESLEYASKAARLAREGGDLEEAQKLLEKAKKYLAEAEKLIAA
B37: d6r1_design_ppi_1193_dldesign_0_cycle1_af2pred (protein)
chain: MEELKKLKEEAEKLFQKARDIMPQAVKAGNEAVSKVVEAQKYATEAAKLAKEGGDLEEAKKKYEKAKKYYEEALKLIAA
B38: d8r1_design_ppi_530_dldesign_0_cycle0_af2pred (protein)
chain: AAALAAALAAAAEAAAAAEAEAVAAAVSETVAAAARAAIKSFESGANKELAKQAMAAASAAGAAMKAGDTAAAQQYAAQTQALVAQIA

biological target: CD276, Q5ZPR3
Sequence (Q5ZPR3 whole entry): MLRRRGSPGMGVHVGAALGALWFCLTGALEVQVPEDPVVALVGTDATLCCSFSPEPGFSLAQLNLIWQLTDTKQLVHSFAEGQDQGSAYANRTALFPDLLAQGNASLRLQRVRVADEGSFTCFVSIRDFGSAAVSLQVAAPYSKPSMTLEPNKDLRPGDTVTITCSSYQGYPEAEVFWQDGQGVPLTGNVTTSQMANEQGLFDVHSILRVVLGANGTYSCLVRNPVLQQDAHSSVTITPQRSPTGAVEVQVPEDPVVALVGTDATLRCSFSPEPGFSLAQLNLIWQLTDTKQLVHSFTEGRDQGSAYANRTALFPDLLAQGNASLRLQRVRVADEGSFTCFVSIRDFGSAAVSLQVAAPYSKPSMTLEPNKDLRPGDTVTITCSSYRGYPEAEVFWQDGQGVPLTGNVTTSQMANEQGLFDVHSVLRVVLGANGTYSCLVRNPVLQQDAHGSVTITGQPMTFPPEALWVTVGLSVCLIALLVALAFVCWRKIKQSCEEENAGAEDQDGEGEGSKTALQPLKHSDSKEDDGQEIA

Row | Binder | binding in a display sort
1 | B1 | not found
2 | B2 | not found
3 | B3 | not found
4 | B4 | not found
5 | B5 | not found
6 | B6 | not found
7 | B7 | not found
8 | B8 | not found
9 | B9 | not found
10 | B10 | not found
11 | B11 | not found
12 | B12 | not found
13 | B13 | not found
14 | B14 | not found
15 | B15 | not found
16 | B16 | not found
17 | B17 | not found
18 | B18 | not found
19 | B19 | not found

Row | Binder | binding in a display sort
20 | B20 | not found
21 | B21 | not found
22 | B22 | not found
23 | B23 | binds (active)
24 | B24 | not found
25 | B25 | not found
26 | B26 | not found
27 | B27 | not found
28 | B28 | not found
29 | B29 | not found
30 | B30 | not found
31 | B31 | not found
32 | B32 | not found
33 | B33 | not found
34 | B34 | not found
35 | B35 | not found
36 | B36 | not found
37 | B37 | not found

biological target: PDL1, Q9NZQ7
Sequence (Q9NZQ7 whole entry): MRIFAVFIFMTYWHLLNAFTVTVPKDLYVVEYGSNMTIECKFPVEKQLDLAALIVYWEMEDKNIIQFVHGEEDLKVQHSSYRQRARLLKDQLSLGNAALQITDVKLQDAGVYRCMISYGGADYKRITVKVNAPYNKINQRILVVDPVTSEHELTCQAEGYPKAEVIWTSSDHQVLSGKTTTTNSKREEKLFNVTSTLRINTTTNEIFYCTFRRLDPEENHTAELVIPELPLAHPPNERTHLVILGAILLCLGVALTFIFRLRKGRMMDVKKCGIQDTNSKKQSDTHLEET

Row | Binder | binding in a display sort
38 | B38 | not found
